Reference: PubChem BioAssay (NCATS)
Results filed as inconclusive are left out. Activity calls are given as the source filed them. Calls come from the whole dose curve; as a rule, active = well fitted curve in the direction sought with a large enough effect; inconclusive = small, poorly fitted or top-dose-only effect, or another doubt; inactive = no such curve, though single readings can be large; an effect the other way counts as inactive or inconclusive.

Tests used:
[1] = NS1 protein of Zika virus - qHTS assay to identify small molecule inhibitors in human HEK 293 cells (AID 1347053); note: series mostly up to about 46 µM; nearly all actives have a fitted effect of over 55% in size
How it was run: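 Read-out is a two-antibody TR-FRET for ZIKV NS1, normalized between uninfected cells and infected cells. Compound added 1 h before MR766 infection at MOI 0.5; human HEK 293 cells incubated 24 h, 37 C.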

[2] = qHTS of pediatric cancer cell lines to identify multiple opportunities for drug repurposing: Primary screen for TC32 cells (AID 1347089); note: nearly all actives have a fitted effect of over 60% in size
How it was run: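 A viability screen of TC32 cells was run over 48 h, with primary MIPE doses spanning 0.78 nM–46 µM and NPC doses 0.59 nM–46 µM. ATP luminescence (CellTiter-Glo) served as the read-out.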

[3] = qHTS of pediatric cancer cell lines to identify multiple opportunities for drug repurposing: Primary screen for DAOY cells (AID 1347090); note: series mostly up to about 46 µM; nearly all actives have a fitted effect of over 55% in size
How it was run: (§1)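 Eight- or eleven-point concentration series, 48 h treatment at 37 degrees C in growth media; readout CellTiter-Glo luminescence. Potency and efficacy were taken from the concentration-response curves.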

[4] = qHTS of pediatric cancer cell lines to identify multiple opportunities for drug repurposing: Primary screen for SJ-GBM2 cells (AID 1347091)
How it was run: as §1

[5] = qHTS of pediatric cancer cell lines to identify multiple opportunities for drug repurposing: Primary screen for A673 cells (AID 1347092); note: nearly all actives have a fitted effect of over 45% in size
How it was run: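 Titration-based qHTS on A673 cells: MIPE compounds spanned 11 points (0.78 nM to 46 µM final), NPC compounds 8 points (0.59 nM to 46 µM final). Viability after 48 h was measured by ATP luminescence.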

[6] = qHTS of pediatric cancer cell lines to identify multiple opportunities for drug repurposing: Primary screen for SK-N-MC cells (AID 1347093); note: series mostly up to about 46 µM
How it was run: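 Metabolically active cells were quantified by ATP-dependent luminescence (CellTiter-Glo, 15 min at room temperature) following 48 h treatment. Cells had been plated at 500-1,000 per well and settled for 5 h beforehand.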

[7] = qHTS of pediatric cancer cell lines to identify multiple opportunities for drug repurposing: Primary screen for BT-37 cells (AID 1347094); note: series mostly up to about 57 µM
How it was run: (§2)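 Quantitative HTS format: each compound titrated (MIPE 11 points from 0.78 nM, NPC 8 points from 0.59 nM) onto cells plated 5 hours earlier. After 48 h at 37 degrees C, CellTiter-Glo luminescence was recorded.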

[8] = qHTS of pediatric cancer cell lines to identify multiple opportunities for drug repurposing: Primary screen for NB-EBc1 cells (AID 1347095)
How it was run: as §2

[9] = qHTS of pediatric cancer cell lines to identify multiple opportunities for drug repurposing: Primary screen for U-2 OS cells (AID 1347096); note: nearly all actives have a fitted effect of over 50% in size
How it was run: (§3)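 Cells (500-1,000/well) in growth media were settled 5 h at 37 degrees C, then given compounds for 48 h. Viability was read as CellTiter-Glo luminescence. Primary runs used MIPE at 11 points (0.78 nM-46 µM) and NPC at 8 points (0.59 nM-46 µM); follow-ups used 11 points.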

[10] = qHTS of pediatric cancer cell lines to identify multiple opportunities for drug repurposing: Primary screen for Saos-2 cells (AID 1347097); note: nearly all actives have a fitted effect of over 40% in size
How it was run: as §2

[11] = qHTS of pediatric cancer cell lines to identify multiple opportunities for drug repurposing: Primary screen for SK-N-SH cells (AID 1347098);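 note: DMSO served as neutral control and bortezomib at 2.3 µM as positive control; nearly all actives have a fitted effect of over 65% in size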
How it was run: (§4)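 Cells (500-1,000/well) rested 5 h, then received compounds for 48 h; metabolically active cells were measured by CellTiter-Glo luminescence. Final concentrations spanned up to 46 µM (MIPE, 11-point) or 0.59 nM-46 µM (NPC, 8-point) in primary screens, 11-point in follow-ups.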

[12] = qHTS of pediatric cancer cell lines to identify multiple opportunities for drug repurposing: Primary screen for NB1643 cells (AID 1347099); note: nearly all actives have a fitted effect of over 50% in size
How it was run: as §2

[13] = qHTS of pediatric cancer cell lines to identify multiple opportunities for drug repurposing: Primary screen for BT-12 cells (AID 1347101); note: nearly all actives have a fitted effect of over 25% in size
How it was run: as §4

[14] = qHTS of pediatric cancer cell lines to identify multiple opportunities for drug repurposing: Primary screen for Rh18 cells (AID 1347102); note: nearly all actives have a fitted effect of over 65% in size
How it was run: as §3

[15] = qHTS of pediatric cancer cell lines to identify multiple opportunities for drug repurposing: Primary screen for OHS-50 cells (AID 1347103); note: nearly all actives have a fitted effect of over 40% in size
How it was run: as §4

[16] = qHTS of pediatric cancer cell lines to identify multiple opportunities for drug repurposing: Primary screen for LAN-5 cells (AID 1347100)
How it was run: as §3

Measured: Potency

CCn1ccc(NS(=O)(=O)c2ccc(N)cc2)nc1=O
inactive: [1] | [2] | [3] | [4] | [5] | [6] | [7] | [8] | [9] | [10] | [11] | [12] | [13] | [14] | [15]

O=C(CS(=O)Cc1ccco1)NC/C=C\COc1cc(CN2CCCCC2)ccn1 (stereo not given)
inactive: [1] | [2] | [3] | [4] | [5] | [6] | [7] | [8] | [9] | [10] | [11] | [12] | [16] | [13] | [15]

OCCc1ccccc1
inactive: [1] | [2] | [3] | [4] | [5] | [6] | [7] | [8] | [9] | [10] | [12] | [16] | [13] | [14] | [15]

CC(C)(C)CC(=O)OCC(=O)[C@@]1(O)CC[C@H]2[C@@H]3CCC4=CC(=O)C=C[C@]4(C)[C@H]3[C@@H](O)C[C@@]21C
inactive: [1] | [2] | [3] | [4] | [5] | [6] | [7] | [8] | [9] | [11] | [12] | [16] | [13] | [14]

CO/N=C(/C(=O)N[C@@H]1C(=O)N2C(C(=O)O)=C(Cn3nnc(C)n3)CS[C@H]12)c1csc(N)n1
inactive: [1] | [2] | [3] | [4] | [5] | [6] | [7] | [8] | [9] | [10] | [11] | [12] | [13] | [14] | [15]

Nc1ccc([N+](=O)[O-])c(C(F)(F)F)c1
inactive: [1] | [2] | [3] | [4] | [5] | [6] | [7] | [8] | [9] | [10] | [12] | [16] | [13] | [14] | [15]

CC(=O)c1cc2ccccc2s1
inactive: [1] | [2] | [3] | [4] | [5] | [6] | [7] | [8] | [9] | [10] | [11] | [12] | [13] | [14] | [15]

Brc1ccccc1-c1ccccc1
inactive: [1] | [2] | [3] | [4] | [5] | [6] | [7] | [8] | [9] | [10] | [11] | [12] | [16] | [13] | [14] | [15]
